Hits are enriched below; roughly 11% of the tested compounds scored in any of these assays.
AMA1-RON2 inh = qHTS for Inhibitors of AMA1-RON; Towards Development of Antimalarial Drug Lead: Primary Screen; AlphaScreen AMA1-biotinylated RON2 peptide binding; Potency, µM (highest dose often 58.2 µM), without a hit: at the highest dose activity change, negative = inhibition, usual class: inhibitors; 0.2% of 360,000 active; AID 720542, 2013;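 also: 0% = vehicle wells and -100% = peptide control; nearly all actives have a fitted effect of over 45% in size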
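AMA1 (3D7) with his tag at 25 nM final met compounds first, then biotinylated RON2 peptide at 25 nM; detection used donor plus acceptor beads, 10 µg/mL apiece, read by AlphaScreen after 30 min at room temperature.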
Pf growth 48h = Primary qHTS for delayed death inhibitors of the malarial parasite plastid, 48 hour incubation | P. falciparum luciferase growth in erythrocytes, 48 h | Potency, µM (titrated, usually from 28.7 µM), for the others: at the top dose activity change, negative = inhibition, actives largely listed as inhibitors | 5.9% of 310,000 active | AID 504832, 2011
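Compounds are pin-transferred into medium, infected erythrocytes (2% hematocrit, 0.1% parasitemia final) are added, and plates sit one parasite generation at 37 C in 5% CO2. Detection reagent is then added and luminescence measured.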
Pf growth 96h = Primary qHTS for delayed death inhibitors of the malarial parasite plastid, 96 hour incubation; 6.9% of 320,000 active; P. falciparum luciferase reporter growth, 96 h; AID 504834, 2011; Potency, µM (titrated, usually from 28.7 µM), for the others: top-dose activity change, negative = inhibition, usual class: inhibitors
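Parasite growth measured via integrated firefly luciferase reporter in P. falciparum. Infected erythrocytes at 2% hematocrit, 0.05% parasitemia final were treated 96 hours at 37 C under 5% CO2, and luminescence was read.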
HCV inhibitor = qHTS Assay for Inhibitors of Hepatitis C Virus (HCV). Huh7.5.1 HCVcc-Cre infection, luciferase reporter, 44 h. Potency, µM (doses to about 41.8 µM), for the others: at the highest dose activity change, negative = inhibition, usual class: inhibitors. 3.4% of 340,000 active. AID 651820, 2012
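Cells (1,000/well) were plated 4 h before compound, then infected with HCVcc-Cre virus (~0.5 moi). After 44 h further culture, infection was read as luciferase luminescence following a 15 min substrate incubation at room temperature.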
Numbers without * were called inactive; ? = inconclusive; · = no result given; [ ] = another dose, or the depositor's remark. Calls follow the shape of the dose curve; as a rule, active = well fitted curve in the direction sought with a large enough effect; inconclusive = small, poorly fitted or top-dose-only effect, or another doubt; inactive = no such curve, though single readings can be large; an effect the other way counts as inactive or inconclusive. Unless noted, % is scaled to controls: 0 for no effect and ±100 for the full control effect; potency is read from the fitted curve at half-maximal effect.

SMILES | AMA1-RON2 inh | Pf growth 48h | Pf growth 96h | HCV inhibitor
COc1cc(OC)c(NC(=O)c2ccoc2C)cc1Cl | -3% | -9% | · | ?
CCOC(=O)c1ccc(NS(=O)(=O)c2c(N)n(C)c(=O)n(C)c2=O)cc1 | 0% | · | · | 10µM*
C/C(=N/Nc1nc(-c2ccccc2F)nc2ccccc12)c1ccccc1O | 61% | ? | ? | ?
COc1ccccc1CNC(=O)CCC(=O)n1ncc2cc(C)ccc21 | 0% | 8% | 2.6µM* | 10%
COc1ccc(C(=O)Nc2nc(C)cs2)cc1S(=O)(=O)N1CCCC1 | 1% | -17% | ? | 5%
OC[C@@H]1CN(Cc2cccnc2)C[C@H](n2cnc3c(N4CCN(c5ccccc5)CC4)ncnc32)O1 | -2% | · | · | ·
CCN(CC(=O)Nc1ccccc1C(F)(F)F)C(=O)c1ccc(NC(=O)c2cccs2)cc1 | 0% | · | · | ·
O=C(CCOc1ccccc1)Nc1cccc([N+](=O)[O-])c1 | -14% | 39% | 1% | -11%
O=C(NCCc1ccccc1)c1coc(=O)c(Br)c1 | 16% | -20% | 17% | -4%
CCOC(=O)CSc1nnc(Cn2c(=O)sc3ccccc32)n1-c1ccccc1C | 2% | 4% | 15µM* | 9%
O=C(Nc1ccc(N2CCCCC2)cc1)c1ccc2ccccc2n1 | ? | 345% | 123% | 10µM*
CCc1ccc(OS(=O)(=O)c2cn(C)c(=O)n(C)c2=O)cc1 | -3% | -4% | 69% | 26%
C/C(=N\Nc1nc(-c2ccccc2O)nc2ccccc12)c1ccccc1 | 19% | 0.52µM* | ? | -4%
CC(=O)N1c2ccc(S(=O)(=O)N3CCC(C(=O)NC(C)c4ccccc4)CC3)cc2CC1C (stereo unspecified) | -1% | -10% | ? | -23%
O=C(NCC1CCCN(Cc2cccc(F)c2)C1)c1cccc2ccccc12 (stereo unspecified) | 3% | -33% | ? | -29%
Cc1ccc([N+](=O)[O-])c(NC(=O)COC(=O)CCNS(=O)(=O)c2cccs2)c1C | 2% | · | · | ·
N#C/C(=C\c1ccc(OCCN2CCOCC2)cc1)C(=O)Nc1ccc(S(N)(=O)=O)cc1 | 16% | 3% | 6.6µM* | 31%
CCOc1ccccc1CNn1cnnc1SCC(=O)NC(C)(C)C | -6% | · | · | ·
C/C(=N\NC(=O)c1ccccc1O)c1ccc(NC(=O)c2ccccc2)cc1 | 62% | 29% | -15% | -20%
Cc1cc(N2CCCC2)nc(N2C3CCC2CC(O)(c2ccc(F)cc2)C3)n1 (stereo unspecified) | · | ? | 145% | ·
O=C(Nc1ccc([N+](=O)[O-])cc1)C(Cc1ccccc1)N1C(=O)c2cccc3cccc(c23)C1=O (stereo unspecified) | 1% | 5.2µM* | ? | -12%
O=C1/C(=C\c2ccccc2)C2OCC=C3CN4CCC56c7ccccc7N1C5C2C3CC46 (stereo unspecified) | -6% | 2.3µM* | 2.6µM* | 12%
Cn1c(-[n+]2c(-c3ccccc3)cc(-c3ccccc3)cc2-c2ccccc2)nc2cc([N+](=O)[O-])ccc21 | 4% | 13µM* | 3.3µM* | -2%
Cc1ccc(NC(=O)CN(C)S(=O)(=O)c2cccc3nsnc23)cc1C | 16% | 7% | · | -9%
CC1(C)Cc2c(cnn2-c2ccccc2)C(NC(=O)CCCn2cncn2)C1 (stereo unspecified) | -17% | -19% | 12µM* | 16%
SMILES | AMA1-RON2 inh | Pf growth 48h | Pf growth 96h | HCV inhibitor
COc1ccc(N2Cc3ccccc3C2)cc1Cl | 3% | ? | 27% | ?
CN(C)C1C(=O)C(C(N)=O)=C(O)C2(O)C(=O)C3=C(O)c4c(O)cccc4C(C)(O)C3C(O)C12 (stereo unspecified) | ? | ? | 2.6µM* | 5%
CCCCC(=O)NC(c1ccccc1OC)c1ccc2cccnc2c1O (stereo unspecified) | -20% | 1.9µM* | 2.1µM* | 2.2µM*
CNC(=S)N1CCc2cc(OC)c(OC)cc2C1COc1ccc(F)cc1 (stereo unspecified) | -9% | ? | -39% | -7%
Cc1cc(Cl)ccc1NC(=O)CCC(=O)O | 10% | 10% | 13% | 12%
COc1cc(/C=C/c2ccc3cccc(OC)c3n2)c(OC(C)=O)c([N+](=O)[O-])c1 | -13% | · | ? | 8.9µM*
Cc1cc(CNC(=O)CC2C(=O)NCCN2Cc2ccc(-c3ccccc3)cc2)nn1C (stereo unspecified) | 18% | -13% | 9.3µM* | -19%
O=C(CCn1cnnn1)Nc1ccccc1F | -6% | 13% | 4.7µM* | 11%
Cc1cc(C)nc(-n2nc(C)cc2NC(=O)CN2CCC(C)CC2)n1 | 5% | ? | 2.3µM* | 3%
COc1ccc(C(=O)CC(=O)C(=O)NCCc2cccc(C)c2)cc1 | 5% | -8% | 12% | -3%
Cc1cc(NC(=O)COc2cccc([N+](=O)[O-])c2)no1 | 8% | 1.7µM* | -29% | -4%
CN(C(=O)c1ccc(NC(=O)Cc2ccc(NC(=O)C3CCN(C(=O)C4CCCC4)CC3)cc2)cc1)C1CC1 | ? | ? | 2.1µM* | -2%
NC(=O)C1CCCNC1 (stereo unspecified) | 33% | 36% | 3% | 1%
COc1cccc(C(=O)NC2CC3CCCC(C2)N3S(=O)(=O)c2ccccc2)c1 (stereo unspecified) | 1% | ? | ? | -27%
CCN(C(=O)N1CCOCC1)c1ccccc1C | 8% | 0% | 6.6µM* | 22%
CCCCN(C(=O)c1cc(S(=O)(=O)N2CCCCC2)ccc1Cl)c1c(N)n(CC(C)C)c(=O)[nH]c1=O | 1% | · | · | -10%
CC(Oc1ccc(Br)cc1)C(=O)NCCCN1CCCC1=O (stereo unspecified) | 8% | · | · | 11%
CC12CCC(C(=O)Nc3ccncc3)(CC1O)C2(C)C (stereo unspecified) | -10% | -10% | 5% | 3%
O=C(NN=C1c2ccccc2-c2ccccc21)c1ccccc1Br | 26% | 10% | 37% | ?
CCOC(=O)N1CCN(C(=O)CN(c2ccccc2OC)S(=O)(=O)c2ccc(C)cc2)CC1 | 16% | ? | 12µM* | 10%
Cc1cc(C)c(C)c(S(=O)(=O)NCc2ccc(C(=O)N3CCCC3)cc2)c1C | -11% | 6.6µM* | ? | -9%
COc1ccccc1NC(=O)Nc1nc(CC(=O)NCc2ccc(F)cc2)cs1 | -23% | ? | ? | 7.1µM*
Cc1ccc(S(=O)(=O)N(CC(=O)N2CCN(c3ccc(F)cc3)CC2)C2CCCCC2)cc1 | -24% | ? | 11% | -26%
CCOC(=O)c1c(C)[nH]c(C)c1S(=O)(=O)N(C)CC(=O)NCc1cccc(C)c1 | -5% | ? | 5.9µM* | 11%
COc1ccc2c(c1)/C(=C\c1cccc(/C=C3/C(=O)Nc4ccc(OC)cc43)n1)C(=O)N2 | -9% | · | · | 2.8µM*
COc1ccc(CCC(C)NCc2cccc(Br)c2)cc1 (stereo unspecified) | -1% | -7% | 8.3µM* | 6%
COCc1c(C(=O)OCC(=O)N2CCCC2=O)oc2ccccc12 | -6% | -10% | -5% | 6%
Nc1nnc(CC(=O)N/N=C\c2cc([N+](=O)[O-])ccc2O)s1 | -14% | 12% | 10µM* | 10%
COc1ccc(CN2C=C3C(=O)C(C)(OC(=O)CCc4ccccc4)C(=O)C=C3C=C2c2ccc(C#N)cc2)cc1 (stereo unspecified) | -11% | 9.3µM* | ? | -14%

Screening data (PubChem BioAssay)
